Reference: PubChem BioAssay (NCI)
The panel holds about 79,000 compounds, 15% with a hit somewhere; the sample as a whole holds those more often. Active and inactive are the calls of the source. No stated cut-off is given here; in the data, active means growth inhibition above about 70%; inactive means the rest.

Assay: NCI Yeast Anticancer Drug Screen. Data for the rad50 strain (AID 155);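 further: 0% = growth of vehicle-only cultures of the same strain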
Conditions: S. cerevisiae rad50 strain growth inhibition; at 50.0 µM; stronger effect = higher value
In short: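 Yeast carrying a defined DNA repair defect were exposed to test compounds, and growth was compared with vehicle-treated controls to give percent inhibition.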

SMILES | growth inhibition
CCc1cc2c(ccc3ccccc32)c2c1CCC2 | -11.6% (inactive)
CCCCN(CCCC)CC(O)c1cc(-c2cc(C(O)CN(CCCC)CCCC)c3ccccc3n2)nc2ccccc12 (stereo not given) | 50.9% (inactive)
N#Cc1[nH]nc2nc[nH]c(=O)c12 | -16.3% (inactive)
CC(=O)CC(=O)NCCCN1CCCCCC1 | -1.1% (inactive)
O=C(NNC(=O)OCc1ccccc1)OCc1ccccc1 | 23.9% (inactive)
CC1(C(=O)N2c3ccccc3C=CC2C#N)CC2C=CC1C2 (stereo not given) | -19.9% (inactive)
COC(=O)C1C2C=CC(C2)C1C(=O)OC (stereo not given) | -20.5% (inactive)
COC(=O)CCCCCCCCC(C)C(C)=O (stereo not given) | -34.8% (inactive)
Clc1c(Cl)c(Cl)c(CSCc2c(Cl)c(Cl)c(Cl)c(Cl)c2Cl)c(Cl)c1Cl | -16.2% (inactive)
Fc1ccc(-c2nnc(-c3ccc4ccccc4c3)o2)cc1 | 18.1% (inactive)
CC1CCC2(OC1)OC1CC3C4CCC5CC(O)CCC5(C)C4CC(=O)OC3(C)C1C2C (stereo not given) | -10.8% (inactive)
C=C(/C=C/CCCC)NC(=O)OCc1ccccc1 | 13.4% (inactive)
CC(NC(=O)C(N)CC(=O)O)NC(=O)C1CCC1 (stereo not given) | -39.9% (inactive)
CCOC(=O)c1c(Br)c(-c2ccc([N+](=O)[O-])cc2)c(Br)n1C | 11.4% (inactive)
O=C(O)c1ccccn1 | -37.6% (inactive)
CC(=O)/C(=N/O)C(C)C | 4.6% (inactive)
O=C([O-])[C+](C=Cc1cccc2ccccc12)C(=O)O | 9.05% (inactive)
Cc1ccc(OC(=O)c2ccc([N+](=O)[O-])cc2)cc1C(C)C | -15.6% (inactive)
Cc1nc(N)c(N=O)c(=O)[nH]1 | 13.2% (inactive)
CC(=O)C1(SCCO)CCC2C3CCC4=CC(=O)CCC4(C)C3CCC21C (stereo not given) | 91.8% (active)

SMILES | growth inhibition
COc1csn[n+]1-c1ccc(C)cc1 | 7.7% (inactive)
CCN(CC)C(=O)c1ccccc1 | 7.75% (inactive)
CC(=O)N[C@@H]1CCC[C@H](NC(C)=O)C1 | -9.75% (inactive)
C[CH2][Ge]([CH2]C)([CH2]C)[O]C(=O)CCC(=O)[O][Ge]([CH2]C)([CH2]C)[CH2]C | -2.1% (inactive)
COc1cc(S(=O)(=O)O)ccc1N=N/C(=N\Nc1ccc(S(=O)(=O)O)cc1OC)C(N)=O | -42.1% (inactive)
OCc1ccc(F)cc1 | -6.35% (inactive)
O=c1[nH]c2cc(Cl)c(Cl)cc2c2ccc(Cl)cc12 | 12.2% (inactive)
NC(=S)n1nc(-c2ccccc2)c(N=Nc2cccc([N+](=O)[O-])c2)c1-c1ccccc1 | 32.9% (inactive)
CC(C)=CCC/C(C)=C/C=O | 9.1% (inactive)
CC1(C)OC(=O)C=C([O-])O1.CC1(C)OC(=O)C=C([O-])O1.O=c1c(O)c(-c2ccc([O-])cc2[O-])oc2cc(O)cc(O)c12.[Ti+4] | -45.6% (inactive)
O=C1C(=O)N(C23CC4CC(CC(C4)C2)C3)C(=S)N1c1ccccc1 | -9.7% (inactive)
CCOC(=O)N1C=Cc2c(c3ccccc3n2C)N1C(=O)OCC | 3.85% (inactive)
O=C(O)c1ccc(C(=O)c2ccc(C(=O)c3ccc(C(=O)O)cc3)cc2)cc1 | -9.1% (inactive)
O=C(O)c1ccc[n+](Cc2ccccc2)c1 | 4.9% (inactive)
C=CCOC(=O)CCC(C#N)(C#N)CCC(=O)OCC=C | -9.55% (inactive)
Cc1ccc(S(=O)(=O)Cc2c(C)cc(C)cc2C)cc1 | 12.3% (inactive)
NC(=S)N/N=C1\CCCCC1C(O)(C(F)(F)Cl)C(F)(F)Cl (stereo not given) | -26.2% (inactive)
CCCCCC1CCN(C(=O)c2ccc(N)cc2)CC1 | 90% (active)
Cn1c(N)c(N=Cc2ccc(Cl)cc2)c(=O)n(C)c1=O | -9.2% (inactive)
O=C1C=CC(=Nc2ccc(OC(=O)c3ccccc3)cc2)C=C1 | 9.9% (inactive)

Assay: NCI Yeast Anticancer Drug Screen. Data for the mec2-1 strain (AID 157)
Conditions: S. cerevisiae mec2-1 strain, at 50.0 µM, stronger effect = higher value
In short: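 Mutant yeast (mec2-1) grown with compound; growth inhibition relative to vehicle control reported.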

SMILES | growth inhibition
CCc1cc2c(ccc3ccccc32)c2c1CCC2 | -11.7% (inactive)
CCCCN(CCCC)CC(O)c1cc(-c2cc(C(O)CN(CCCC)CCCC)c3ccccc3n2)nc2ccccc12 (stereo not given) | -8.2% (inactive)
N#Cc1[nH]nc2nc[nH]c(=O)c12 | -14.8% (inactive)
CC(=O)CC(=O)NCCCN1CCCCCC1 | -20.1% (inactive)
O=C(NNC(=O)OCc1ccccc1)OCc1ccccc1 | -2.75% (inactive)
CC1(C(=O)N2c3ccccc3C=CC2C#N)CC2C=CC1C2 (stereo not given) | 4.6% (inactive)
COC(=O)C1C2C=CC(C2)C1C(=O)OC (stereo not given) | 36.5% (inactive)
COC(=O)CCCCCCCCC(C)C(C)=O (stereo not given) | -29.8% (inactive)
Clc1c(Cl)c(Cl)c(CSCc2c(Cl)c(Cl)c(Cl)c(Cl)c2Cl)c(Cl)c1Cl | -7% (inactive)
Fc1ccc(-c2nnc(-c3ccc4ccccc4c3)o2)cc1 | -11.3% (inactive)
CC1CCC2(OC1)OC1CC3C4CCC5CC(O)CCC5(C)C4CC(=O)OC3(C)C1C2C (stereo not given) | -23.6% (inactive)
C=C(/C=C/CCCC)NC(=O)OCc1ccccc1 | 12.4% (inactive)
CC(NC(=O)C(N)CC(=O)O)NC(=O)C1CCC1 (stereo not given) | -48.1% (inactive)
CCOC(=O)c1c(Br)c(-c2ccc([N+](=O)[O-])cc2)c(Br)n1C | -7.4% (inactive)
O=C(O)c1ccccn1 | -3% (inactive)
CC(=O)/C(=N/O)C(C)C | -3.5% (inactive)
O=C([O-])[C+](C=Cc1cccc2ccccc12)C(=O)O | -5.4% (inactive)
Cc1ccc(OC(=O)c2ccc([N+](=O)[O-])cc2)cc1C(C)C | -9.25% (inactive)
Cc1nc(N)c(N=O)c(=O)[nH]1 | 8.75% (inactive)
CC(=O)C1(SCCO)CCC2C3CCC4=CC(=O)CCC4(C)C3CCC21C (stereo not given) | 69.8% (inactive)

SMILES | growth inhibition
COc1csn[n+]1-c1ccc(C)cc1 | 3.65% (inactive)
CCN(CC)C(=O)c1ccccc1 | 8.6% (inactive)
CC(=O)N[C@@H]1CCC[C@H](NC(C)=O)C1 | -44.4% (inactive)
C[CH2][Ge]([CH2]C)([CH2]C)[O]C(=O)CCC(=O)[O][Ge]([CH2]C)([CH2]C)[CH2]C | -2.9% (inactive)
COc1cc(S(=O)(=O)O)ccc1N=N/C(=N\Nc1ccc(S(=O)(=O)O)cc1OC)C(N)=O | 5.55% (inactive)
OCc1ccc(F)cc1 | -14.6% (inactive)
O=c1[nH]c2cc(Cl)c(Cl)cc2c2ccc(Cl)cc12 | -5.55% (inactive)
NC(=S)n1nc(-c2ccccc2)c(N=Nc2cccc([N+](=O)[O-])c2)c1-c1ccccc1 | 7.5% (inactive)
CC(C)=CCC/C(C)=C/C=O | 2.95% (inactive)
CC1(C)OC(=O)C=C([O-])O1.CC1(C)OC(=O)C=C([O-])O1.O=c1c(O)c(-c2ccc([O-])cc2[O-])oc2cc(O)cc(O)c12.[Ti+4] | 9.05% (inactive)
O=C1C(=O)N(C23CC4CC(CC(C4)C2)C3)C(=S)N1c1ccccc1 | -20.6% (inactive)
CCOC(=O)N1C=Cc2c(c3ccccc3n2C)N1C(=O)OCC | 1% (inactive)
O=C(O)c1ccc(C(=O)c2ccc(C(=O)c3ccc(C(=O)O)cc3)cc2)cc1 | -18.4% (inactive)
O=C(O)c1ccc[n+](Cc2ccccc2)c1 | 12.6% (inactive)
C=CCOC(=O)CCC(C#N)(C#N)CCC(=O)OCC=C | -7.1% (inactive)
Cc1ccc(S(=O)(=O)Cc2c(C)cc(C)cc2C)cc1 | 3.8% (inactive)
NC(=S)N/N=C1\CCCCC1C(O)(C(F)(F)Cl)C(F)(F)Cl (stereo not given) | -33.8% (inactive)
CCCCCC1CCN(C(=O)c2ccc(N)cc2)CC1 | 52.8% (inactive)
Cn1c(N)c(N=Cc2ccc(Cl)cc2)c(=O)n(C)c1=O | 2.35% (inactive)
O=C1C=CC(=Nc2ccc(OC(=O)c3ccccc3)cc2)C=C1 | -4.95% (inactive)
